eLon inh: inhibitors of E. coli Lon protease; purified E. coli Lon protease, fluorescence polarization; inhibition, % at 7.94 µM; AID 602123; hit rate 0.42% among 360,000; in the data active means inhibition above about 13%, passing the limit was not always enough;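 further: 0% = enzyme with probe and DMSO and 100% = no enzyme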
Rin1-Abl PPI inh: inhibitors of human Rin1-Abl protein interaction. TR-FRET Rin1/Abl binding, biochemical. inhibition, % at 7.35 µM. hit rate 0.4% among 360,000; in the data active means inhibition above about 5%, passing the limit was not always enough
pPAFAH FP inh: inhibitors of human plasma PAF acetylhydrolase (pPAFAH). hit rate 1.5% among 330,000. AID 463082. inhibition, % at 3.39 µM. recombinant pPAFAH, FP-rhodamine probe fluorescence polarization;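 active means inhibition above the mean inhibition across the screen plus 3 SD, cut at about 25% in these data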;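 further: inhibitors block binding of the rhodamine activity-based probe so polarization drops; 0% = enzyme with DMSO and 100% = wells lacking pPAFAH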
PAFAH1B3 FP inh: PAFAH1B3 (human) inhibition. recombinant PAFAH1B3, FP-rhodamine probe, fluorescence polarization. inhibition, % at 3.39 µM. hit rate 0.28% among 340,000;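 active means inhibition above the screen-wide average of all tested compounds plus 3 SD, cut at about 25% in these data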;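 further: 0% = enzyme with DMSO only and 100% = wells lacking PAFAH1B3 protein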
PAFAH2 inh: PAFAH2 (human) inhibition | Q99487 | recombinant PAFAH2, FP-rhodamine activity probe, fluorescence polarization | inhibition, % at 3.39 µM | hit rate 0.99% among 340,000 | AID 492956;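 active means inhibition above the mean over all tested compounds plus 3 SD, cut at about 30% in these data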;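 further: inhibitors block probe labeling of enzyme so polarization drops; 0% = enzyme with DMSO and 100% = wells lacking PAFAH2 protein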
PAFAH1B2 FP inh: inhibitors of human PAFAH1B2. P68402. recombinant PAFAH1B2, FP-rhodamine activity probe, fluorescence polarization. inhibition, % at 3.39 µM. hit rate 1.2% among 340,000;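 active means inhibition above the mean of all tested compounds plus 3 SD, cut at about 24% in these data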;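 further: 0% = enzyme with DMSO and 100% = wells lacking PAFAH1B2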
* hit, by the source's call; / = no result given. An excerpt weighted towards active compounds, which were near 3.1% of everything screened.

SMILES | eLon inh | Rin1-Abl PPI inh | pPAFAH FP inh | PAFAH1B3 FP inh | PAFAH2 inh | PAFAH1B2 FP inh
O=C(COC(=O)/C=C/c1cccc(Br)c1)NCCc1ccccc1 | -10 | 1 | 9 | 6 | 16 | -5
CC1CCN(C(=O)CCNS(=O)(=O)c2ccc3c(c2)c(=O)n(C)c(=O)n3C)CC1 | -3 | 2 | 10 | 2 | 4 | 1
Cc1cc(SCC(=O)N2CCN(C(=O)c3ccco3)CC2)c(C)cc1Br | -1 | -1 | -4 | 12 | 14 | 4
O=C(NCC1CCCO1)c1onc(CSc2ccc(Cl)cc2)c1C(=O)O (stereo unspecified) | -8 | 4 | 12 | 5 | -1 | 25*
CCc1ccc(N2CC(C(=O)N3CCN(c4ccc([N+](=O)[O-])cc4)CC3)CC2=O)cc1 (stereo unspecified) | 9 | -2 | / | / | / | /
C[C@H](CO)N1C[C@H](C)[C@@H](CN(C)Cc2ccc3c(c2)OCO3)Oc2cc(Br)ccc2S1(=O)=O | 7 | 3 | / | / | / | /
COc1ccc(NC(=O)C2CC2)cc1S(=O)(=O)N1CCOCC1 | -5 | 1 | 1 | 3 | 1 | 1
NC(=O)c1ccc(NC(=O)COC(=O)C2(c3ccccc3F)CCCC2)cc1 | -12 | 0 | -1 | 8 | 2 | 27*
O=C(C1CCN(S(=O)(=O)c2ccc(Cl)cc2)CC1)N1CCCCCCC1 | -14 | -1 | 0 | 8 | -8 | 6
O=C(COC(=O)c1ccc(F)cc1Cl)NC1CCCCCCC1 | 12 | -5 | 33* | 8 | 86* | 5
O=C1C=C(N2CCOCC2)c2ccccc2C1=O | 10 | 2 | 9 | 77* | 47* | 21
O=C(OCc1c(Cl)cccc1Cl)c1ccncc1 | -6 | -1 | 27* | 4 | -5 | 5
COc1cccc(C2CC(=O)Nc3cc(OC)c(OC)cc32)c1 (stereo unspecified) | -3 | 1 | / | 4 | -4 | 5
COc1cc(C2Nc3cccc4cccc(c34)N2)ccc1OC(C)=O | -6 | 1 | 11 | 38* | 5 | 10
CCCOc1ccc(C(=O)Nc2ccc(S(=O)(=O)Nc3onc(C)c3C)cc2)cc1 | 0 | 7 | 30* | 18 | -3 | 7
CCN(CC)c1ccc(NC(=O)Nc2ccc(C(C)=O)cc2)cc1 | -1 | -1 | 1 | -2 | -9 | 3
COc1ccc(CNC(=O)C(=O)NCC2OCCCN2S(=O)(=O)c2cccs2)cc1 (stereo unspecified) | 8 | 0 | 9 | 0 | 5 | 27*
CC(NS(=O)(=O)c1ccc2c(c1)OCCO2)c1ccccc1 (stereo unspecified) | -4 | 0 | 8 | 6 | 6 | 27*
Cc1ccc(NC(=O)C2(C)CCCN2C)cc1C (stereo unspecified) | 6 | -1 | / | / | / | /
CN(C)S(=O)(=O)c1ccc(Cl)c(NC(=O)CNC2(C)CCS(=O)(=O)C2)c1 (stereo unspecified) | -8 | 3 | -1 | -1 | 3 | 0
CSc1ncc(C(=O)Nc2ccc(Br)cn2)c(C)n1 | -6 | 1 | / | -7 | 3 | 0
CCOc1cc(CNCCSc2nnnn2C)cc(Br)c1OCc1ccccc1F | -9 | -1 | 25* | 4 | 4 | 3
CC(=O)Cc1nsc(NC(=O)c2ccc(COc3ccccc3)o2)n1 | -3 | 1 | 27* | -4 | -9 | 2
CC1=CN2C(=N)/C(=C/c3ccco3)C(=O)N=C2S1 | -15 | -5 | -6 | -2 | -7 | 2
Cc1cccc(C2=NN(c3ccc(Br)cc3)[C@@H](C(=O)N3CCOC3=O)[C@@H]2c2ccc(Cl)cc2)c1 | 4 | -2 | 9 | 2 | 1 | -3
CCC(CO)Oc1cc(NC(=O)Cc2ccccc2)c2ncn(C(C)C)c2c1 (stereo unspecified) | -8 | 1 | 26* | 1 | 16 | 1
Cc1cc(=O)[nH]c(SCC(=O)Nc2ccc(F)cc2)c1C#N | -3 | 2 | 2 | / | / | /
Cc1ncc([N+](=O)[O-])n1CC(=O)Nc1ccc(F)c(Cl)c1 | -5 | 0 | 5 | 9 | -3 | 1

Assay outcomes from PubChem.
